Compound activity as filed in PubChem.
TWEAK Fn14 block – blocks TWEAK-Fn14 interaction in a reporter cell assay. TWEAK-stimulated Fn14 reporter cells, luciferase luminescence, 8 h. inhibition, % at 10 µM. 360,000 tested, 2% active; in the data active = inhibition above about 50%
CF NFkB block – inhibitors of cystic fibrosis induced NF-kB; KKLEB NF-kB-GFP reporter, PAF-induced, GFP fluorescence overnight; inhibition, % at 5 µM; 360,000 tested, 0.86% active; AID 588850;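 active = at least 50% inhibition at 5 µM, scaled per plate between neutral and stimulator controls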;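 note: PAF is a Pseudomonas aeruginosa culture filtrate used as stimulus; plate controls were PAF-stimulated DMSO wells for no effect and unstimulated DMSO wells for full effect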
HIF-2a block – blocks HIF-2a reporter activity. AID 624352. 360,000 tested, 0.72% active. inhibition, % at 18.8 µM. 786-0 RCC cells HIF-2a reporter, luciferase luminescence, overnight;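 active = inhibition of the luminescence signal of 40% or more relative to plate controls, in a single-dose primary screen at 18.75 µM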
TROY NFkB inh – TROY signaling inhibition; 360,000 tested, 0.98% active; inhibition, % at 10 µM; Q293 LMP1-TROYcd NF-kB luciferase reporter, 4 h;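 active = compounds whose plate-normalised and pattern-corrected inhibition of the luciferase reporter signal at the single screening dose is 50% or more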
KKLEB cytotox – reduces viability of KKLEB cystic fibrosis airway cells; KKLEB CF airway cells viability, ATPlite luminescence, overnight; hits give low values; cells stimulated with P. aeruginosa culture filtrate; 360,000 tested, 0.36% active; activity change (cytotoxicity), % at 5 µM;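 active = corrected activity change at or below -50% at 5 µM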
Peg3 promoter – inhibitors of Peg3 promoter | HeLa PEG-Prom luciferase reporter, luminescence, overnight | inhibition, % at 20 µM | 360,000 tested, 1.7% active | AID 588405;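 active = inhibition of at least 50% at 20 µM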
* = called active by the depositor; nt = no result given. This is a sample that favours compounds with a hit; in the whole collection about 4% have one here.

SMILES	TWEAK Fn14 block	CF NFkB block	HIF-2a block	TROY NFkB inh	KKLEB cytotox	Peg3 promoter
Cc1ccc(C)c(NC(=O)CSc2nnc(C3CCCCC3)o2)c1	7	-15	3	-9	1	3
Cc1cc(C(=O)CSc2nc3ccccc3c(=O)[nH]2)c(C)n1CC1CCCO1 (stereo not given)	60*	-10	-226	42	8	-292
CC1(c2nnnn2-c2ccc3c(c2)OCCO3)CCC(=O)N1C1CCN(Cc2ccccc2)CC1 (stereo not given)	80*	nt	18	50	nt	nt
CCN(CC(=O)NCc1cccs1)C(=O)c1cccc(Cl)c1	8	12	8	-3	1	3
CC1=C(C(=O)Nc2ccccc2C(=O)NCCCOC(C)C)SCCO1	9	9	13	0	-2	-5
Cc1cc(C)c(C(=O)COc2cccnc2[N+](=O)[O-])cc1C	10	19	-8	22	-2	31
Cc1ccc(Cn2ccc(NC(=O)c3nn(C)cc3[N+](=O)[O-])n2)cc1	20	-14	-70	-8	15	48
COc1ccc(S(=O)(=O)N(CCCN2CCCC2=O)Cc2cc3cc(C)c(C)cc3[nH]c2=O)cc1	94*	3	11	14	12	24
CCn1c(SCC(=O)c2cc(C)n(CC3CCCO3)c2C)nc2ccccc21 (stereo not given)	-5	-4	-69	6	2	-138
CNc1cncc(-c2ccc(F)cc2F)n1	25	6	-74	-31	10	-65
Cn1c(=O)c(C#N)c(-c2ccc(F)cc2)c2cc(C(=O)c3cc(Cl)cc(Cl)c3O)cnc21	57*	46	-12	67*	-24	36
Cc1ccc(NC(=O)COC(=O)CC2SC(N3CCCC3)=NC2=O)cc1 (stereo not given)	-11	3	1	0	4	-8
COc1ccc(-c2[nH]c(-c3ccc4c(c3)OCO4)nc2-c2ccccc2)cc1	31	-10	-24	60*	5	11
COc1cc([N+](=O)[O-])cc(/C=N/NC(=O)c2ccc(C)nc2)c1O	10	-4	5	-8	0	6
Cc1ccc(OCc2nc3ccccc3n2C(C(=O)NC(C)(C)C)c2ccncc2)cc1 (stereo not given)	nt	nt	-84	nt	nt	nt
O=c1ccn([C@@H]2O[C@H](CNCc3ccccc3OCc3ccc(Cl)cc3Cl)[C@@H](O)[C@H]2O)c(=O)[nH]1	-2	-2	1	16	-8	2
Cc1noc2ncnc(N3CCCC3)c12	21	-6	12	12	0	8
CC1Cc2cc(-c3csc(NC(=O)Cc4ccccc4)n3)ccc2N1S(C)(=O)=O (stereo not given)	92*	-39	-26	60*	21	16
CCCOc1ccc(F)cc1-c1cc(C(=O)Nc2ccccc2)[nH]n1	-63	-46	-32	-25	13	-40
Cc1cccn2c(=O)c3cc(C(=O)NC4CCCC4)c(=N)n(Cc4ccc(F)cc4)c3nc12	-15	20	-3	1	9	58*
Cc1ccc(NC(=S)N/N=C/c2ccc(Cl)c([N+](=O)[O-])c2)cc1	-15	-13	-19	-14	17	86*
CC(=O)c1cc(O)c2ccccc2c1O	-3	2	-152	1	1	-69
CCN=c1scc(C)n1/N=C/c1cc(Br)c(O)c(Br)c1	10	2	-38	53*	6	-21
O=C(CSc1nc2nc(-c3cccs3)cc(C(F)(F)F)c2c(=O)[nH]1)Nc1c(F)c(F)c(F)c(F)c1F	66*	32	-23	57*	-23	39
CCC(C)Sc1cc(-c2nc3ccccn3c2NC2CCCCC2)ccc1OC (stereo not given)	37	28	-81	1	-10	95*
SMILES	TWEAK Fn14 block	CF NFkB block	HIF-2a block	TROY NFkB inh	KKLEB cytotox	Peg3 promoter
CO[C@@H]1CN(C)C(=O)c2ccc(NS(=O)(=O)c3c(C)noc3C)cc2OC[C@@H](C)NC[C@@H]1C	nt	nt	3	nt	nt	nt
O=C(CSc1cccc2cccnc12)N/N=C/c1ccc(F)cc1	-25	3	11	-11	0	10
CC1CC(O)C2C3(C)CCCC2(COC3=O)C12CCC1(CCOC1=O)O2 (stereo not given)	-1	7	-3	9	1	-1
Cc1cc(C(C)(C)C)cc(C)c1Cn1c2[n+](c3ccc(C(F)(F)F)cc31)CCCCC2	36	22	23	39	-21	56*
Cc1n[nH]c(C)c1CCNC(=O)C1CCC(=O)N(CCc2cccc(F)c2)C1 (stereo not given)	58*	-16	10	-16	3	5
Cc1ccc(N(Cc2ccccc2)C(=O)c2cc(S(=O)(=O)N3CCOCC3)ccc2F)cc1	2	1	-36	-28	-6	-17
O=C(N/N=C/c1ccc(Cl)c([N+](=O)[O-])c1)c1cc(-c2ccccc2)nc2ccccc12	31	12	-319	-31	-27	108*
Clc1ccc2oc3c(Cl)ncnc3c2c1	-17	20	18	-4	-15	84*
COc1ccc(/C=C2\SC(=O)N(CCCC(=O)Nc3ccc(C(=O)O)cc3)C2=O)cc1OC	1	-18	13	-21	1	11
O=C(Cc1ccccc1Cl)Nc1cccc(S(=O)(=O)N2CCOCC2)c1	90*	7	21	81*	2	20
Cc1ccc(C(=O)NC(=C(Cl)Cl)S(=O)(=O)c2ccc(C)cc2)cc1	54*	-16	9	-35	-7	18
COc1cccc(CNCCNC(=O)c2ccco2)c1OC	1	2	19	6	-1	-3
CC(C(=O)NC1CCCC1)n1c(C2CC2)nc2ccccc21 (stereo not given)	nt	nt	-81	nt	nt	nt
COC(=O)c1cc(C)nc(Nc2nc(C(N)Cc3ccc(Cl)cc3)cs2)n1 (stereo not given)	-5	40	4	-6	-37	-15
COc1ccc(Cl)cc1NS(=O)(=O)c1cccc(C(=O)NC2CC2)c1	6	-15	12	6	-9	17
NS(=O)(=O)c1ccc(N2CCN(C(=O)c3ccco3)CC2)nc1	-1	14	7	-5	-3	51*
O=C(CCOc1ccccc1)Nc1ccnn1C1CCN(C(=O)CCC(F)(F)F)CC1	-17	-2	-54	14	-4	-41
O=C(Nc1ccccc1Cl)N1CCN(c2ccccn2)CC1	101*	1	-10	-1	-4	-30
CN(C)CCCn1c(SCC(=O)Nc2nc(-c3cccc(Br)c3)cs2)nc2ccccc2c1=O	-33	6	-32	-34	-20	104*
COc1ccc2oc(=Nc3ccccc3)c(-c3nc4ccccc4[nH]3)cc2c1	56*	-15	-213	36	-67*	-155
N#CCSc1n[nH]c2nc3c(c(=O)n12)C1(CCCCC1)Cc1ccccc1-3	-9	7	4	50*	11	21
COc1ccc(C(=O)Nc2nnc(SCC(=O)Nc3ccc(NC(C)=O)cc3)s2)c(OC)c1	11	16	-205	25	-23	-262
CCOc1ccc2nc(NC(=O)c3ccco3)sc2c1	59*	-13	-85	23	-3	-109
